Experimental data published in PubChem BioAssay AID504652 (National Center for Advancing Translational Sciences (NCATS), 2011).
Where “and” joins values, the source holds several entries; their conditions need not be identical. Equal entries are not always repeated. The whole screen tested about 360,000 compounds, of which about 11,000 (3.1%) were called active. No stated cut-off is given here; in the data, active means activity change below about -30%; inactive means the rest. The list comes from a sample in which actives are over-represented; it also holds similar structures and randomly drawn compounds. A structure can be active in one record and inactive in another.

What follows are molecules tested against D(1A) dopamine receptor (Homo sapiens) (UniProt P21728) (assay: Antagonist of Human D 1 Dopamine Receptor: qHTS). Conditions: HEK293 TREx D1 cells, calcium flux, dopamine EC80; at 10 µM; stronger effect = lower value.
D(1A) dopamine receptor (Homo sapiens), sequence (P21728 whole entry, looked up): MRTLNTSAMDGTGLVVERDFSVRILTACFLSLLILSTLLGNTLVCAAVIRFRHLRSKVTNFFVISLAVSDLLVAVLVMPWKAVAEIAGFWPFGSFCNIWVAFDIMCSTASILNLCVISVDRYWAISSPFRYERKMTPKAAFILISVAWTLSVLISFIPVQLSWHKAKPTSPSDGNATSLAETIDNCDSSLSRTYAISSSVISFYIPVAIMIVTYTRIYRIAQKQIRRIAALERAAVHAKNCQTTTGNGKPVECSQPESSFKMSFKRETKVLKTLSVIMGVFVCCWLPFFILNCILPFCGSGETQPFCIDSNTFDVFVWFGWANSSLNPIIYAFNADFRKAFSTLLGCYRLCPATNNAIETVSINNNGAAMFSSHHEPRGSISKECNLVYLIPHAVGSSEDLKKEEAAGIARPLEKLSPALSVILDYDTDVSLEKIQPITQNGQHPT
Procedure, shortened: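 Using tetracycline-induced force-coupled D1 Hek293 cells and a calcium dye, signals were followed for 180 s after compound, then for 180 s after EC80 dopamine, to detect inhibitors.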
On the % scale 0 is the no-effect control and ±100 the full control effect.

Activity change, negative = inhibition, 6.41% (inactive) and -30% (active):
O=C(c1cc(-c2ccc(F)cc2)on1)N1CCN(c2ccc(F)cc2)CC1

Activity change, negative = inhibition, active:
CC(=O)[C@@]12O[C@@H]1C[C@H]1[C@@H]3CC[C@H]4C[C@@H](O)CC[C@]4(C)[C@H]3CC[C@@]12C -34.5%, CCCc1cc(C(=O)Nc2ccc(C(=O)OC)cc2)cs1 -31.2%, CN(C)S(=O)(=O)N1CCN(c2ccc([N+](=O)[O-])cc2)CC1 -43%, CC1Cc2ccccc2N1C(=O)CSc1nnc(C2CC2)n1C (stereo not drawn) -45.3%, COc1ccc(NC(=O)c2c(C)oc3c2CCCC3)cc1 -45.1%, CC(NC(=O)c1cc(Sc2ccc(F)cc2F)nc2ccccc12)c1ccccc1 (stereo not drawn) -44.9%, C#CCOCCOCCOCCNc1nc(N2CCN(C(=O)[C@H](CCC(=O)O)n3cc(C(N)CO)nn3)CC2)nc(N2CCN(C(=O)[C@H](CCCCN)n3cc(C(N)CC(C)C)nn3)CC2)n1 (stereo partly drawn) -32.3%, CNc1ccc(-c2nc(-c3ccco3)no2)cc1[N+](=O)[O-] -31.8%, Cc1ccc(NC(=S)NCc2ccccc2Cl)c(C)c1 -39.4%, CCN(CC)CCn1c(N)c(S(=O)(=O)c2ccccc2)c2nc3ccccc3nc21 -52.8%, Cc1nc(NC2=NC(C(=O)Nc3ccc(Cl)cc3)CC(=O)N2)nc2ccccc12 (stereo not drawn) -50.2%

Activity change, negative = inhibition, inactive:
Cc1ccc(OCCCCN2CCCCC2)c(Br)c1 -23.4%, Cc1oc(-c2ccccc2F)nc1CN1CCC(C(=O)NCCc2ccc(Cl)cc2)CC1 -10.2%, CCCS(=O)(=O)Nc1cccc(-c2cn3ccsc3n2)c1 -4.71%, CCOC(=O)N1CCN(S(=O)(=O)N2CCCC(C(=O)NCCCN3CCC(C)CC3)C2)CC1 (stereo not drawn) 2.88%, O=C(Nc1ccccc1F)c1ccccc1-c1ccc(C(F)(F)F)cc1 -10%, CC(Nc1nc(C(F)(F)F)nc2ccccc12)c1cccs1 (stereo not drawn) -20.1%, Cn1c(=O)n(Cc2c(F)cccc2Cl)c(=O)c2c1nc1n2CCN1c1ccc(F)cc1 -4.11%, Clc1ccc(CSc2nncn3c2cc2occc23)cc1 -0.2%, Cc1ccc2oc3c(c(=O)c2c1)C(c1ccc(O)cc1)N(Cc1ccc2c(c1)OCO2)C3=O (stereo not drawn) 0.447%, CC1CCC(N2CC(=O)N(CCC3=CCCCC3)C(c3ccc(F)cc3)C2=O)CC1 (stereo not drawn) -13.9%, CCCCCCn1nnc2sc(-c3ccccc3)cc2c1=O 0.186%, Cc1ccc(CCNC(=O)c2ccc3c(c2)nc2n3CCC(C)C2)cc1 (stereo not drawn) -13.4%, C=C(C)CNc1cc(S(=O)(=O)N2CCOCC2)ccc1Oc1ccccc1 -20.5%, O=C(Cn1cc(SCc2ccccc2)c2ccccc21)N1CCCCC1 -7.17%, CCOC(=O)C1=C(CN2CCc3ccccc32)NC(=O)NC1c1ccc(Cl)cc1 (stereo not drawn) 19.3%, Cc1nc(NNC(=O)c2ccccc2)cc(-c2ccccc2)n1 -10.3%, CCOC(=O)C1CCN(c2csc3ccc(C)cc3c2=O)CC1 6.24%, CCN(CC)S(=O)(=O)c1ccc2c(c1)N(CC(=O)NCC(C)c1ccccc1)C(=O)CO2 (stereo not drawn) 6.95%, CCNC(=O)CC1C(=O)N(c2ccc(F)cc2)C(=O)N1Cc1ccc(C)cc1 (stereo not drawn) -4.84%, Cc1c(C(=O)CN2CCOCC2)[nH]c2ccccc12 -9.55%, O=C(CNC(=O)c1ccc(Cl)c(C(F)(F)F)c1)OC(C(=O)Nc1cc(C(F)(F)F)ccc1Cl)c1ccccc1 (stereo not drawn) 7.72%, COc1ccc(-n2nnc(-c3nsc(NC(=O)c4ccc(C)c(C)c4)n3)c2C)cc1Cl 2.45%, CSc1ccc(NC(=O)Cn2nnnc2-c2ccccc2F)cc1 -8.36%, COc1ccc(F)cc1S(=O)(=O)NCC(c1ccc2c(c1)OCO2)N1CCN(C)CC1 (stereo not drawn) -2.95%, CN(CC(=O)Nc1cccc(C(F)(F)F)c1)S(=O)(=O)c1cccs1 -18.7%, CC(=O)c1ccc(N2CCN(C(=O)CCc3ccccc3)CC2)cc1 3.26%, Cc1nnc(N2CCC(C(=O)Nc3ccc(F)cc3)CC2)c2nn(-c3ccc(Cl)cc3)c(C)c12 -3.69%, CCOc1ccc(N(CC(=O)NCCOc2ccccc2OC)S(=O)(=O)c2ccccc2)cc1 -9.44%, CC(=O)c1c(C)n(-c2ccc(N(C)C)cc2)c2ccc(OCC(N)=O)cc12 4.08%, O=C(CSc1ccccc1)Nc1ccc(C(=O)Nc2cccc(O)c2)cc1 -29.1%, O=C(CNC(=O)c1ccccc1)OC(C(=O)Nc1cc([N+](=O)[O-])ccc1F)c1ccccc1 (stereo not drawn) 4.21%, N#CCC(=O)N/N=C/c1cn(Cc2ccc3ccccc3c2)c2ccccc12 16.1%, CC(=O)NCCn1c(SCC(=O)Nc2ccc(C)cc2)nc2ccccc2c1=O 1.17% and -18.8%, CSc1ccc(CCNC(=O)c2cc(C)nc3c2c(C)nn3-c2cccc(F)c2)cc1 -11.8%, Cc1ccc2ccc3c(c2n1)NS(=O)(=O)c1ccccc1-3 8.65%, O=C(Nc1ccc(N2CCN(C(=O)c3cccs3)CC2)cc1)c1cccnc1Cl 2.63%, CN(CC(=O)Nc1ccc(Cl)cc1)C(=O)c1ccc(COc2ccccc2)cc1 3.34%, Cc1ccc(CNC(=O)Cn2c(=O)ccc3cc(S(=O)(=O)N4CCCC4)ccc32)cc1 3.17%, COc1cc2[nH]c(=O)n(Cc3ccc(C(=O)NC4CCN(Cc5ccccc5)CC4)cc3)c(=O)c2cc1OC 8.55%, N#CC1(NC(=O)COC(=O)CCN=C2NS(=O)(=O)c3ccccc32)CCCCC1 -2.93%, CCOC(=O)c1c(NC(C)=O)c2c3c(sc2n1Cc1c(C)cc(C)cc1C)CCCC3 27.5%
